Only some compounds are listed: those with a hit (about 5.7% of all), similar ones and a draw of the others.
VP16 counter: inhibits Gal4-VP16 luciferase reporter, ROR gamma counter-screen; Drosophila S2 Gal4-VP16 UAS-luciferase, luminescence, 20 h; Potency, µM (doses to about 53.6 µM), for inactives: top-dose activity, negative = inhibition, usual class: inhibitors; 3.5% of 310,000 active; AID 2546;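 further: Gal4-VP16 expression switched on by copper sulfate through the metallothionein promoter; nearly all actives have a fitted effect of over 50% in size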
RORg inh: inhibitors of mouse ROR gamma transcriptional activity. 5.4% of 310,000 active. P51450. Potency, µM (doses to about 53.6 µM), for the others: top-dose activity change, negative = inhibition, actives largely listed as inhibitors. Drosophila S2 Gal4-RORgamma UAS-luciferase reporter, 20 h; further: nearly all actives have a fitted effect of over 60% in size
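Using a luciferase readout, inhibitors were identified by reduced reporter activity in Drosophila cells coexpressing a copper-inducible Gal4–ROR gamma fusion and UAS-driven Photinus luciferase, incubated 20 hr after 700 uM copper sulfate.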
B2AR arrestin: recruits beta-arrestin to the human beta2-adrenergic receptor. Potency, µM (doses to about 46.1 µM), for the others: at the top dose activation, actives largely listed as activators. P07550. beta-arrestin recruitment to beta2AR, cell-based reporter. 0.02% of 330,000 active;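 further: 0% = DMSO controls and full agonism = EC100 isoproterenol or metaproterenol; nearly all actives have a fitted effect of over 65% in size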
Target sequence (P07550 whole entry, looked up): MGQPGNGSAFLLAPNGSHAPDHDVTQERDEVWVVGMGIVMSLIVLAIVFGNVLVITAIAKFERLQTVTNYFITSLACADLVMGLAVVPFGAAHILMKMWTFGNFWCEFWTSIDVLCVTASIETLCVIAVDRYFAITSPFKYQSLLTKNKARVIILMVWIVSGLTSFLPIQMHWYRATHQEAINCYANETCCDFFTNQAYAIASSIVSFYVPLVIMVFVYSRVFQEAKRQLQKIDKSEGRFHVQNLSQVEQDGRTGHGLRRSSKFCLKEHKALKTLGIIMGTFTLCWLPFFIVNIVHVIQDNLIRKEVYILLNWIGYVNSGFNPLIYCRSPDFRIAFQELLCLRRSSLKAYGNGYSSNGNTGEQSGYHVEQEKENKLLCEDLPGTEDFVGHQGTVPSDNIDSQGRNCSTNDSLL
NPSR antag: neuropeptide S receptor (human) antagonism, cAMP. Q6W5P4. CHO-NPSR cells, cAMP TR-FRET, antagonist mode. Potency, µM (titrated, usually from 38.3 µM), inactives show at the top dose activity change, negative = inhibition, hits mostly inhibitors. 1% of 220,000 active; further: nearly all actives have a fitted effect of over 50% in size
The depositor's hits bear a star; ? = inconclusive; . = no result shown; [ ] = dose if it differs, or a comment. The call rests on the fitted dose curve; in most records, active means well fitted curve in the direction sought with a large enough effect; inconclusive means small, poorly fitted or top-dose-only effect, or another doubt; inactive means no such curve, though single readings can be large; an effect the other way counts as inactive or inconclusive. Unless noted, on the % scale 0 is the no-effect control and ±100 the full control effect; potency means the concentration at half of the fitted maximal effect.

SMILES	VP16 counter	RORg inh	B2AR arrestin	NPSR antag
CO[C@@H]1COC(=O)[C@H](C)NC(=O)C/C=C\[C@@H](C)[C@@H](NS(=O)(=O)c2ccc(C)cc2)COC(=O)C/C=C\[C@@H]1C	-1%[10 µM]	-1%[10 µM]	.	.
Cn1nc(-c2ccc(OCC(=O)Nc3cccnc3)cc2)c2ccccc2c1=O	16µM*	1.8µM*	0%	-22%[46.1 µM]
O=C(N/N=C/c1cc(Br)ccc1O)c1cccc(N2CCCC2=O)c1	5.6µM*	1µM*	5%	-30%
Cc1cccc(C)c1Nc1nnc(SCC(=O)c2ccc(Br)s2)s1	0%	-17%	-3%	-12%
CCCC(=O)Nc1ccccc1NC(=O)c1ccc(OCC)cc1	-2%	15%	-1%	-2%
CN(C)c1ncnc2ccc(-c3cccnc3)cc12	-10%	?	.	.
O=C(N/N=C/c1ccc([N+](=O)[O-])s1)c1ccccc1	1.3µM*	0.79µM*	0%	-18%
O=[N+]([O-])c1ccc(/C=N/Nc2nc(N3CCCCC3)nc(N3CCCCC3)n2)cc1	-9%	-13%	0%	?
O=C1C2CCCN2C(c2ccc(Cl)cc2)N1c1nccs1 (stereo not drawn)	-22%	13µM*	0%	-5%[46.1 µM]
CCCCN(CC)Cc1ccc(CNC(=S)Nc2c(C)cc(C)cc2C)o1	6.3µM*	3.2µM*	10%	-37%
C=CCNC(=S)NNC(=O)CCC(O)CCCCC (stereo not drawn)	-16%	10µM*	0%	-3%[46.1 µM]
COc1ccc(C2=NCCn3nc4cc(OC)ccc4c32)cc1	.	.	-1%	.
COc1ccc(NC(=S)NCc2ccc(F)cc2)cc1	?	7.9µM*	0%	.
CC(C)c1ccc(-c2nc3ccccc3s2)cc1	2µM*	?	-1%	31%
CC1=NN(C(=O)Cc2ccc([N+](=O)[O-])cc2)C(O)(c2ccccc2)C1 (stereo not drawn)	13µM*	8.9µM*	0%	-16%[46.1 µM]
CCCCCCOC(=O)C[N+](C)(C)CCOC1CC2CCC1(C)C2(C)C (stereo not drawn)	6%	?	0%	?
S=C(NCc1ccc(Cl)cc1Cl)NC1CCCCC1	16µM*	5.6µM*	-1%	-40%
CN(C)c1ncc2nc(-c3cccs3)c(=O)n(CCC#N)c2n1	-6%	-14%	.	.
COC(=O)c1nnc(C(=O)N(C)Cc2ccccc2)c2[nH]c3ccccc3c12	0%	0%	.	.
COc1ccc(S(=O)(=O)N[C@@H](C)C(=O)OCC(=O)Nc2cc3oc4ccccc4c3cc2OC)cc1	16µM*	?	-1%	-27%
COc1ccc(CNc2ncncc2-c2ccccc2C(F)(F)F)c(OC)c1	4%	11%	.	.
Cc1cccc(NC(=O)/C=C/c2ccc(Cl)cc2)n1	7.1µM*	1.6µM*	0%	-6%[46.1 µM]
O=C(CCN1CCN(Cc2ccccc2)CC1)NNC(=O)Nc1cccc(Cl)c1	5%	16%	0%	.
COc1ccc(CCN(Cc2ccccn2)C(=S)Nc2cccc(SC)c2)cc1OC	-2%[10 µM]	10µM*	0%	-22%
CC(C)c1cc(C(N)=O)c(NC(=O)c2cccc(COc3ccc(Cl)cc3)c2)s1	-1%	13%	0%	10µM*
SMILES	VP16 counter	RORg inh	B2AR arrestin	NPSR antag
O=C1NC2(CCCCC2)N=C1c1ccc(F)cc1	10%	1%	0%	10%[46.1 µM]
CC(C)Nc1ccc(Cl)cc1[N+](=O)[O-]	-2%	-41%	-1%	9%
O=C(CSCSCC(=O)Nc1ccc2c(c1)OCO2)Nc1ccc2c(c1)OCO2	2%	?	0%	-18%[46.1 µM]
COCCn1c(=O)c(-c2ccc(OC)cc2)nc2cnc(Nc3ccccc3)nc21	-2%	-4%	.	.
C=CCn1c(SCC(=O)Nc2ccccc2C)nc2sc(C)c(C)c2c1=O	20µM*	35µM*	-1%	-16%[46.1 µM]
CCOc1ccc(N2C(=O)CC(N)C2=O)cc1 (stereo not drawn)	3.2µM*	1.1µM*	-2%	-3%[46.1 µM]
Cc1cc2nnc(SCC(=O)Nc3cccc(S(=O)(=O)N4CCOCC4)c3)n2c2ccccc12	-19%	?	0%	-7%[46.1 µM]
Cc1cc(NC(=O)c2sccc2C)n(-c2nc3ccccc3[nH]2)n1	3.5µM*	1µM*	0%	?
Cc1cc(C(=O)N/N=C/c2ccc(N(C)C)cc2)c2ccccc2n1	-7%	16µM*	0%	?
COc1ccc(-n2nc3c(N4CCC(C(=O)NCC(C)c5ccccc5)CC4)nnc(C)c3c2C)cc1 (stereo not drawn)	20µM*	-31%	0%	.
COc1ccccc1C(=O)NC(=O)CSc1nnnn1C	.	.	-2%	.
Cn1c(=O)oc2cc(S(=O)(=O)Nc3cccc4c3CCCC4)ccc21	-2%	?	0%	4%[46.1 µM]
CN1CCN(c2ccnc(-c3cccnc3)n2)CC1	5%	-13%	.	.
Cc1nc2cc(NC(=O)c3ccco3)ccc2n1C	?	16µM*	-1%	.
CC(C)N(C(=S)NCc1ccccc1)C(C)C	11µM*	7.1µM*	0%	5%

High-throughput results from PubChem BioAssay.
